Pf growth 96h: inhibits malaria parasite growth, 96 h; P. falciparum luciferase reporter growth, 96 h; Potency, µM (series often up to 28.7 µM), usual class: inhibitors; 320,000 compounds, 6.9% hits
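Compounds incubated with erythrocytes infected by luciferase-expressing P. falciparum (2% hematocrit, 0.05% parasitemia final) for 96 hours, 37 C in 5% CO2. Growth inhibition scored as decreased luciferase luminescence.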
HCV inhibitor: blocks hepatitis C virus | Huh7.5.1 HCVcc-Cre infection, luciferase reporter, 44 h | Potency, µM (titrated, usually from 41.8 µM), usual class: inhibitors | 340,000 compounds, 3.4% hits
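Whole-lifecycle infectious HCVcc-Cre system; cells 1,000/well, compound then virus (~0.5 moi) added 4 h after plating, 44 h culture. Luciferase read 15 sec following 15 min substrate incubation, room temp.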
SARS PLpro yeast: inhibitors of SARS-CoV papain-like protease in yeast. S. cerevisiae expressing SARS-CoV PLpro, growth rescue. Potency, µM (doses to about 32.9 µM), actives largely listed as activators. 330,000 compounds, 0.19% hits; calls by dose curve; further: nearly all actives have a fitted effect of over 55% in size
HCMV antiviral: blocks human cytomegalovirus replication; 410,000 compounds, 4.5% hits; activity change, negative = inhibition, % at 57.5 µM; HFF cells, HCMV-luciferase reporter, 72 h; hits give low values; in the data active means activity change below about -60%; inconclusive means no clear call, values can overlap the other calls; inactive means above about -39%
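After 16 h attachment at 37C, HFF cells received test compound and HCMV-luciferase (1 PFU/cell); reporter luminescence read 72 h later, data normalized against buffer-only and known inhibitor Salinomycin.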
Sm TGR inh: S. mansoni TGR enzyme inhibition. Potency, µM (top dose mostly 114 µM), hits mostly inhibitors. 360,000 compounds, 3% hits. Q962Y6. purified TGR, DTNB reduction, TNB absorbance 405 nm. AID 485364; further: nearly all actives have a fitted effect of over 60% in size
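Kinetic colorimetric format: TGR-catalysed, NADPH-driven DTNB reduction monitored via TNB absorbance. Enzyme dispensed at 20 nM; compound exposure 15 min at room temperature before reaction start.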
Pf growth 48h: P. falciparum growth inhibition at 48 hours (one generation); P. falciparum luciferase growth in erythrocytes, 48 h; Potency, µM (top dose mostly 28.7 µM), most hits filed as inhibitors; 310,000 compounds, 5.9% hits
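Compounds are pin-transferred into medium, infected erythrocytes (2% hematocrit, 0.1% parasitemia final) are added, and plates sit one parasite generation at 37 C in 5% CO2. Detection reagent is then added and luminescence measured.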
Each line names hits and unclear results; the compound was inactive in the other large screens. The list is not random: actives were taken first. Their share in the collection is about 15%. Unless noted, the call rests on the fitted dose curve; in most records, active means well fitted curve in the direction sought with a large enough effect; inconclusive means small, poorly fitted or top-dose-only effect, or another doubt; inactive means no such curve, though single readings can be large; an effect the other way counts as inactive or inconclusive.

CC(=O)N1CCc2cc(C(=O)CN3CCC(C)CC3)ccc21	Sm TGR inh 28µM (no result: Pf growth 48h)
CC(C)CN(CC(C)C)c1nnc(NC(=O)Nc2cccc(C(F)(F)F)c2)s1	none (no result: Pf growth 96h, HCV inhibitor, SARS PLpro yeast, Pf growth 48h)
C=C1C(=O)O[C@H]2[C@H]1[C@H](OC(=O)CC(=O)O[C@@H]1C[C@@H](C)[C@@H]3C=CC(=O)[C@@]3(C)[C@H]3OC(=O)C(=C)[C@H]13)C[C@@H](C)[C@H]1C=CC(=O)[C@]12C	Pf growth 96h inconclusive, HCV inhibitor inconclusive, Sm TGR inh 8.91µM, Pf growth 48h inconclusive
Oc1c(Cl)cc(Cl)c2c1NCCC2	HCV inhibitor inconclusive, Sm TGR inh 1µM, Pf growth 48h inconclusive
Cc1cccc(C(=O)NC(=S)NNC(=O)Cc2ccccc2)c1	Pf growth 96h inconclusive, HCV inhibitor inconclusive, HCMV antiviral -83.5, Pf growth 48h inconclusive (no result: SARS PLpro yeast)
COc1cc(OC)c2ccc(=O)oc2c1C(CC(=O)N1CCCC(C)C1)c1ccc2c(c1)OCO2 (stereo unspecified)	Pf growth 96h inconclusive, Pf growth 48h inconclusive
CC(C)(C)c1cc[n+](C2=C([O-])c3ccccc3C(=O)/C2=N\S(=O)(=O)c2ccccc2)cc1	Pf growth 96h 4.15µM, Pf growth 48h 3.7µM
CCCCN(C(=O)CSc1nnc(-c2ccccc2)o1)c1c(N)n(CCC)c(=O)[nH]c1=O	HCMV antiviral inconclusive, Pf growth 48h inconclusive
O=[N+]([O-])c1ccc(Sc2nccn2Cc2ccccc2)c([N+](=O)[O-])c1	Pf growth 96h inconclusive, HCV inhibitor inconclusive, Sm TGR inh 28µM
Cc1nn(CC(=O)Nc2ccccc2C(F)(F)F)c(=O)c2cccn12	Pf growth 96h inconclusive, Pf growth 48h inconclusive
CC(C)NC(=O)C(=O)NNC(=O)CCc1ccccc1	Pf growth 96h inconclusive
Cc1oc(-c2cccc(Cl)c2)nc1CN1CCC(C(=O)NCCc2ccc(Cl)cc2)CC1	none (no result: Pf growth 96h, HCV inhibitor, SARS PLpro yeast, Pf growth 48h)
COC(=O)/C=C/[C@H]1CCCN1c1ccc(OC)cc1	none (no result: Pf growth 96h, HCV inhibitor, SARS PLpro yeast, Sm TGR inh, Pf growth 48h)
C=CCOc1ccc(CN(C)c2ccc(S(=O)(=O)N3CCN(C)CC3)cc2[N+](=O)[O-])cc1	HCV inhibitor inconclusive, Pf growth 48h inconclusive
CN(C)S(=O)(=O)c1ccc(N2CCCC2)c(C(=O)NCC2CCCCC2)c1	Pf growth 96h inconclusive, HCV inhibitor 8.9µM, Pf growth 48h 9.3µM
O=S(=O)(Nc1ccc(-c2csc(-c3ccccc3)n2)cc1)c1ccc(F)cc1	HCV inhibitor inconclusive, Pf growth 48h inconclusive
CN(C)S(=O)(=O)c1cccc(NC(=O)c2cc([N+](=O)[O-])ccc2N2CCCCC2)c1	Pf growth 96h inconclusive, HCV inhibitor inconclusive, HCMV antiviral inconclusive, Pf growth 48h 13µM
Cc1nc(C)c(C(=O)NCc2ccc(Cl)cc2)o1	HCV inhibitor inconclusive
Cc1ccc(NC(=O)c2oc3ccc(S(=O)(=O)N4CCC5(CC4)OCCO5)cc3c2C)cc1Cl	none (no result: Pf growth 96h, HCV inhibitor, SARS PLpro yeast, Pf growth 48h)
CC1(C(=O)NCc2ccccc2)CCC(=O)N1CCCn1ccnc1 (stereo unspecified)	HCMV antiviral -99 (no result: Pf growth 96h, HCV inhibitor, SARS PLpro yeast, Sm TGR inh, Pf growth 48h)
Cc1cc(C)n(-c2nc3ccccc3nc2N2CCN(S(=O)(=O)c3ccc4ccccc4c3)CC2)n1	Pf growth 96h 5.22µM (no result: Pf growth 48h)
Cc1ccccc1C(=O)NNC(=S)NC(=O)c1ccc(Cl)cc1Cl	HCV inhibitor 0.562µM, HCMV antiviral inconclusive (no result: Pf growth 48h)
COC(=O)N(Cc1ccccc1NC(=O)OC(C)(C)C)C(C(=O)NC1CCCC1)C(=O)c1c(C)cc(C)cc1C (stereo unspecified)	none (no result: Pf growth 96h, HCV inhibitor, SARS PLpro yeast, Sm TGR inh, Pf growth 48h)
Cn1c(CNC(=O)c2cccs2)nnc1SCC(=O)Nc1ccc(Cl)cc1	Pf growth 96h inconclusive, Pf growth 48h 11.7µM
Cc1ccc(C2(C)NC(=O)N(CC(=O)NCCN3C(=O)S/C(=C\c4cccnc4)C3=O)C2=O)cc1 (stereo unspecified)	HCV inhibitor inconclusive (no result: Pf growth 96h, SARS PLpro yeast, Sm TGR inh, Pf growth 48h)
CCOCCCNC(=O)c1ccc(-n2c(-c3ccccc3)cc3c2CCC(C)C3)cc1 (stereo unspecified)	HCMV antiviral -93 (no result: Pf growth 96h, HCV inhibitor, SARS PLpro yeast, Pf growth 48h)
Cc1ccccc1-n1c(Cn2c(=O)sc3ccccc32)nnc1SCC(N)=O	none
Cc1ccc(CNC(=O)c2cc(NS(=O)(=O)c3ccc(C)cc3)ccn2)cc1	none (no result: Pf growth 96h, HCV inhibitor, SARS PLpro yeast, Pf growth 48h)
COc1cc(C2Nc3ccc4ncccc4c3C3=C2C(=O)CCC3)cc(OC)c1OC (stereo unspecified)	Pf growth 48h inconclusive
CCN(C[C@H]1N[C@@](Cc2ccccc2)(C(=O)OC)[C@H]2C(=O)N(Cc3ccccc3)C(=O)[C@@H]12)C(=O)Nc1ccc(C(F)(F)F)cc1	HCV inhibitor 13µM, HCMV antiviral inconclusive (no result: Pf growth 96h, Sm TGR inh, Pf growth 48h)

Screens from PubChem.
